Data: PubChem BioAssay AID1159580 (chemical genetic matrix, 2015)
Out of some 5,500 compounds screened, about 2,000 (36%) were called active. Another 18% or so got no clear call; they are omitted. No stated cut-off is given here; in the data, active means normalized growth mostly below about 0.91 (no sharp cut-off); inconclusive means no clear call, values can overlap the other calls; inactive means mostly above about 0.92. Some of the results follow.

Experiment: chemical genetic growth profiling, strain panel (AID 1159580);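 further: tested at 20 µM; growth read once vehicle control cultures reached saturation at 30 °C; 1 = growth at the plate median or of vehicle wells; lower values mean less growth of the strain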
Details: growth OD

Measured: normalized growth

CCC(N)C(O)c1ccc(O)c(O)c1 (configuration not stated)
inactive: S. cerevisiae deletion strains, locus YJR075W, strain HOC1, hits give low values 1.01 | S. cerevisiae deletion strains, locus YKL009W, strain mrt4, hits give low values 0.996 | S. cerevisiae deletion strains, locus YKL068W, hits give low values 0.993 | S. cerevisiae deletion strains, locus YKL085W, strain MDH1 (second series), hits give low values 0.985 | S. cerevisiae deletion strains, locus YKL085W, strain MDH1, hits give low values 0.985 | S. cerevisiae deletion strains, locus YKL160W, strain elf1, hits give low values 0.999 | S. cerevisiae deletion strains, locus YKL190W, strain CNB1, hits give low values 1.01 | S. cerevisiae deletion strains, locus YKR001C, strain vps1, hits give low values 0.99 | S. cerevisiae deletion strains, locus YKR026C, strain gcn3, hits give low values 0.973 | S. cerevisiae deletion strains, locus YKR091W, strain srl3, hits give low values 0.993 | S. cerevisiae deletion strains, locus YLL001W, strain dnm1, hits give low values 1 | S. cerevisiae deletion strains, locus YLL026W, hits give low values 0.984 | S. cerevisiae deletion strains, locus YLL041C, strain sdh2, hits give low values 1 | S. cerevisiae deletion strains, locus YLR027C, strain aat2, hits give low values 0.988 | S. cerevisiae deletion strains, locus YLR039C, strain RIC1, hits give low values 1.06 | S. cerevisiae deletion strains, locus YLR058C, strain SHM2, hits give low values 1.02 | S. cerevisiae deletion strains, locus YLR102C, strain apc9, hits give low values 0.983 | S. cerevisiae deletion strains, locus YLR113W, strain HOG1, hits give low values 0.998 | S. cerevisiae deletion strains, locus YLR221C, strain rsa3, hits give low values 1 | S. cerevisiae deletion strains, locus YLR258W, strain gsy2, hits give low values 0.993 | S. cerevisiae deletion strains, locus YLR262C, strain YPT6 (second series), hits give low values 0.996 | S. cerevisiae deletion strains, locus YLR262C, strain YPT6, hits give low values 1.05 | S. cerevisiae deletion strains, locus YLR268W, strain sec22, hits give low values 0.928 | S. cerevisiae deletion strains, locus YLR320W, strain mms22, hits give low values 0.99 | S. cerevisiae deletion strains, locus YLR330W, strain CHS5, hits give low values 1.01 | S. cerevisiae deletion strains, locus YLR342W, strain FKS1 (second series), hits give low values 0.989 | S. cerevisiae deletion strains, locus YLR342W, strain FKS1, hits give low values 0.995 | S. cerevisiae deletion strains, locus YLR357W, strain rsc2, hits give low values 0.979 | S. cerevisiae deletion strains, locus YLR370C, strain arc18, hits give low values 0.989 | S. cerevisiae deletion strains, locus YLR371W, strain rom2, hits give low values 0.977 | S. cerevisiae deletion strains, locus YLR384C, strain iki3, hits give low values 0.997 | S. cerevisiae deletion strains, locus YLR418C, strain cdc73, hits give low values 1.01 | S. cerevisiae deletion strains, locus YML016C, strain PPZ1, hits give low values 1.01 | S. cerevisiae deletion strains, locus YML032C, strain rad52, hits give low values 0.972 | S. cerevisiae deletion strains, locus YML120C, strain ndi1, hits give low values 1.01 | S. cerevisiae deletion strains, locus YML124C, strain tub3, hits give low values 0.991 | S. cerevisiae deletion strains, locus YMR058W, strain fet3, hits give low values 0.987 | S. cerevisiae deletion strains, locus YMR078C, strain ctf18, hits give low values 0.977 | S. cerevisiae deletion strains, locus YMR125W, strain sto1, hits give low values 0.964 | S. cerevisiae deletion strains, locus YMR129W, hits give low values 1 | S. cerevisiae deletion strains, locus YMR205C, strain PFK2, hits give low values 0.97 | S. cerevisiae deletion strains, locus YMR223W, strain ubp8, hits give low values 1.02 | S. cerevisiae deletion strains, locus YMR231W, strain pep5, hits give low values 0.996 | S. cerevisiae deletion strains, locus YMR263W, strain SAP30, hits give low values 1.01 | S. cerevisiae deletion strains, locus YMR307W, strain GAS1, hits give low values 1.01 | S. cerevisiae deletion strains, locus YNL067W, strain RPL9B, hits give low values 0.993 | S. cerevisiae deletion strains, locus YNL071W, strain lat1, hits give low values 0.991 | S. cerevisiae deletion strains, locus YNL128W, strain TEP1, hits give low values 1.02 | S. cerevisiae deletion strains, locus YNL153C, strain GIM3, hits give low values 0.985 | S. cerevisiae deletion strains, locus YNL183C, strain NPR1, hits give low values 0.968 | S. cerevisiae deletion strains, locus YNL209W, strain ssb2, hits give low values 1 | S. cerevisiae deletion strains, locus YNL233W, strain BNI4, hits give low values 0.992 | S. cerevisiae deletion strains, locus YNL248C, strain rpa49, hits give low values 1.01 | S. cerevisiae deletion strains, locus YNL250W, strain rad50, hits give low values 0.988 | S. cerevisiae deletion strains, locus YNL271C, strain bni1, hits give low values 0.99 | S. cerevisiae deletion strains, locus YNL298W, strain CLA4, hits give low values 0.993 | S. cerevisiae deletion strains, locus YNL307C, strain MCK1, hits give low values 1 | S. cerevisiae deletion strains, locus YNL322C, strain KRE1 (second series), hits give low values 0.985 | S. cerevisiae deletion strains, locus YNL322C, strain KRE1, hits give low values 1.01 | S. cerevisiae deletion strains, locus YNR049C, strain mso1, hits give low values 0.995 | S. cerevisiae deletion strains, locus YNR052C, strain pop2, hits give low values 0.997 | S. cerevisiae deletion strains, locus YOL006C, strain TOP1, hits give low values 1.05 | S. cerevisiae deletion strains, locus YOL012C, strain htz1 0.91 | S. cerevisiae deletion strains, locus YOL147C, strain pex11, hits give low values 0.991 | S. cerevisiae deletion strains, locus YOR001W, strain rrp6, hits give low values 1 | S. cerevisiae deletion strains, locus YOR061W, strain CKA2, hits give low values 1.02 | S. cerevisiae deletion strains, locus YOR069W, strain VPS5, hits give low values 1.01 | S. cerevisiae deletion strains, locus YOR070C, strain gyp1, hits give low values 0.991 | S. cerevisiae deletion strains, locus YOR080W, strain dia2, hits give low values 0.986 | S. cerevisiae deletion strains, locus YOR083W, strain WHI5, hits give low values 1.01 | S. cerevisiae deletion strains, locus YOR106W, strain vam3, hits give low values 0.997 | S. cerevisiae deletion strains, locus YOR136W, strain idh2, hits give low values 0.989 | S. cerevisiae deletion strains, locus YOR144C, strain elg1, hits give low values 0.986 | S. cerevisiae deletion strains, locus YOR184W, strain ser1, hits give low values 1 | S. cerevisiae deletion strains, locus YOR231W, strain MKK1, hits give low values 1.02 | S. cerevisiae deletion strains, locus YOR265W, strain rbl2, hits give low values 0.99 | S. cerevisiae deletion strains, locus YOR270C, strain vph1, hits give low values 1.02 | S. cerevisiae deletion strains, locus YOR290C, strain snf2, hits give low values 0.987 | S. cerevisiae deletion strains, locus YOR316C, strain cot1, hits give low values 0.989 | S. cerevisiae deletion strains, locus YPL051W, strain arl3, hits give low values 0.983 | S. cerevisiae deletion strains, locus YPL055C, strain LGE1, hits give low values 1.03 | S. cerevisiae deletion strains, locus YPL078C, strain atp4, hits give low values 0.996 | S. cerevisiae deletion strains, locus YPL106C, strain sse1, hits give low values 0.94 | S. cerevisiae deletion strains, locus YPL240C, strain hsp82, hits give low values 1.01 | S. cerevisiae deletion strains, locus YPL241C, strain CIN2, hits give low values 1.01 | S. cerevisiae deletion strains, locus YPL256C, strain CLN2, hits give low values 1.01 | S. cerevisiae deletion strains, locus YPR119W, strain clb2, hits give low values 0.981 | S. cerevisiae deletion strains, locus YPR141C, strain kar3, hits give low values 0.984 | S. cerevisiae deletion strains, locus YPR163C, strain tif3, hits give low values 0.996 | S. cerevisiae deletion strains, locus YPR167C, strain met16, hits give low values 0.99 | S. cerevisiae deletion strains, strain wtn01, hits give low values 0.979 | S. cerevisiae strains, strain wild type, hits give low values 1.02
